Test results taken from PubChem BioAssay (NCATS).
Records with an inconclusive call do not appear. A call without a number means that no potency is given here. Unmarked numbers belong to inactive results. The source made the active and inactive calls. Calls come from the whole dose curve; as a rule, active = well fitted curve in the direction sought with a large enough effect; inconclusive = small, poorly fitted or top-dose-only effect, or another doubt; inactive = no such curve, though single readings can be large; an effect the other way counts as inactive or inconclusive.

What was measured:
[1] = qHTS assay to identify small molecule inhibitors of chordoma cells - UCH-1 (AID 1259355); note: nearly all actives have a fitted effect of over 55% in size; note: potency is the fitted concentration of half-maximal effect; series mostly up to about 46 µM
Outline: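 800 cells/well, overnight attach; compounds pinned at 15 concs, then auranofin/camptothecin/doxorubicin/rubitecan/topotecan combo added; 48hr 37 C, 5% CO2; CellTiter-Glo, 30min RT, luminescence.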

[2] = P-glycoprotein substrates identified in KB-8-5-11 adenocarcinoma cell line, qHTS therapeutic library screen (AID 1346987); note: nearly all actives have a fitted effect of over 65% in size; note: potency is the fitted concentration of half-maximal effect
Outline: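 Compounds are pinned in dose-response onto KB-8-5-11 cells (500 cells/well, colchicine-free medium) and left 72 h at 37 degree C. CellTiter-Glo luminescence then yields AC50 values.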

[3] = qHTS of pediatric cancer cell lines to identify multiple opportunities for drug repurposing: Primary screen for TC32 cells (AID 1347089); note: nearly all actives have a fitted effect of over 60% in size; note: potency is the fitted concentration of half-maximal effect
Outline: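 A viability screen of TC32 cells was run over 48 h, with primary MIPE doses spanning 0.78 nM–46 µM and NPC doses 0.59 nM–46 µM. ATP luminescence (CellTiter-Glo) served as the read-out.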

[4] = qHTS of pediatric cancer cell lines to identify multiple opportunities for drug repurposing: Primary screen for DAOY cells (AID 1347090); note: nearly all actives have a fitted effect of over 55% in size; note: potency is the fitted concentration of half-maximal effect; for activity change, negative = cytotoxic: series mostly up to about 46 µM
Outline: (§1)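 Cell viability, CellTiter-Glo luminescence; 500-1,000 cells/well, 8- or 11-point titration, 48 h compound exposure at 37 degrees C, 5% CO2. Controls: DMSO neutral, bortezomib 2.3 µM final as positive.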

[5] = qHTS of pediatric cancer cell lines to identify multiple opportunities for drug repurposing: Primary screen for SJ-GBM2 cells (AID 1347091); note: potency is the fitted concentration of half-maximal effect
Outline: as §1

[6] = qHTS of pediatric cancer cell lines to identify multiple opportunities for drug repurposing: Primary screen for A673 cells (AID 1347092); note: nearly all actives have a fitted effect of over 45% in size; note: potency is the fitted concentration of half-maximal effect
Outline: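 Titration-based qHTS on A673 cells: MIPE compounds spanned 11 points (0.78 nM to 46 µM final), NPC compounds 8 points (0.59 nM to 46 µM final). Viability after 48 h was measured by ATP luminescence.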

[7] = qHTS of pediatric cancer cell lines to identify multiple opportunities for drug repurposing: Primary screen for SK-N-MC cells (AID 1347093); note: potency is the fitted concentration of half-maximal effect; for activity change, negative = cytotoxic: series mostly up to about 46 µM
Outline: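 Metabolically active cells were quantified by ATP-dependent luminescence (CellTiter-Glo, 15 min at room temperature) following 48 h treatment. Cells had been plated at 500-1,000 per well and settled for 5 h beforehand.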

[8] = qHTS of pediatric cancer cell lines to identify multiple opportunities for drug repurposing: Primary screen for BT-37 cells (AID 1347094); note: potency is the fitted concentration of half-maximal effect; for activity change, negative = cytotoxic: series mostly up to about 57 µM
Outline: (§2)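 Quantitative HTS format: each compound titrated (MIPE 11 points from 0.78 nM, NPC 8 points from 0.59 nM) onto cells plated 5 hours earlier. After 48 h at 37 degrees C, CellTiter-Glo luminescence was recorded.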

[9] = qHTS of pediatric cancer cell lines to identify multiple opportunities for drug repurposing: Primary screen for NB-EBc1 cells (AID 1347095)
Outline: as §2

[10] = qHTS of pediatric cancer cell lines to identify multiple opportunities for drug repurposing: Primary screen for U-2 OS cells (AID 1347096); note: nearly all actives have a fitted effect of over 50% in size
Outline: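 Cells (500-1,000/well) rested 5 h, then received compounds for 48 h; metabolically active cells were measured by CellTiter-Glo luminescence. Final concentrations spanned up to 46 µM (MIPE, 11-point) or 0.59 nM-46 µM (NPC, 8-point) in primary screens, 11-point in follow-ups.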

[11] = NS1 protein of Zika virus - qHTS assay to identify small molecule inhibitors in human HEK 293 cells (AID 1347053); note: series mostly up to about 46 µM; nearly all actives have a fitted effect of over 55% in size
Outline: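 Compound-treated (1 h pre-infection) HEK 293 cells infected with ZIKV MR766, MOI = 0.5; after 24 h at 37 C, NS1 read by TR-FRET; data normalized to uninfected and infected controls.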

FC(F)(F)C(F)(F)C(F)(F)C(F)(F)C(F)(F)C(F)(F)C(F)(F)C(F)(F)Br
Potency [1]: inactive | Potency [2]: inactive | Potency [3]: inactive | Potency [4]: inactive | Potency [5]: inactive | Potency [6]: inactive | Potency [7]: inactive | Potency [8]: inactive | Potency [9]: inactive | Potency [10]: inactive

COc1cc(C(=O)N2CCCCCCC2)cc(OC)c1OC
Potency [1]: inactive | Potency [2]: inactive | Potency [3]: inactive | Potency [4]: inactive | Potency [5]: inactive | Potency [6]: inactive | Potency [7]: inactive | Potency [8]: inactive | Potency [10]: inactive

CC(C)n1c(/C=C/[C@@H](O)C[C@@H](O)CC(=O)O)c(-c2ccc(F)cc2)c2ccccc21
Potency [1]: inactive | Potency [11]: inactive | Potency [3]: 16.7 µM (active) | Potency [4]: 1.33 µM (active) | Potency [6]: 5.31 µM (active) | Potency [7]: 15 µM (active) | Potency [8]: 15.5 µM (active)

CCNC(=O)/C=C/c1cccc(Br)c1
Potency [1]: inactive | Potency [2]: inactive | Potency [11]: inactive | Potency [3]: inactive | Potency [4]: inactive | Potency [5]: inactive | Potency [6]: inactive | Potency [7]: inactive | Potency [8]: inactive | Potency [9]: inactive

O=C(O)Cc1csc(-c2ccc(Cl)cc2)n1
Potency [1]: inactive | Potency [2]: inactive | Potency [11]: inactive | Potency [3]: inactive | Potency [4]: inactive | Potency [5]: inactive | Potency [6]: inactive | Potency [7]: inactive | Potency [8]: inactive | Potency [9]: inactive

CCCCCCCCCCCCCC[N+](C)(C)Cc1ccccc1
Potency [1]: inactive | Potency [2]: inactive | Potency [6]: 13.3 µM (active) | Potency [7]: 11.9 µM (active) | Potency [8]: 24.6 µM (active)

COc1ccc(C(=O)c2ccccc2)c(O)c1
Potency [1]: inactive | Potency [2]: inactive | Potency [11]: inactive | Potency [3]: inactive | Potency [4]: inactive | Potency [5]: inactive | Potency [6]: inactive | Potency [7]: inactive | Potency [8]: inactive | Potency [9]: inactive | Potency [10]: inactive

C=CCN1CCc2nc(N)sc2CC1
Potency [1]: inactive | Potency [2]: inactive | Potency [11]: inactive | Potency [3]: inactive | Potency [4]: inactive | Potency [5]: inactive | Potency [6]: inactive | Potency [7]: inactive | Potency [8]: inactive | Potency [9]: inactive | Potency [10]: inactive

CCCN(CCC)S(=O)(=O)c1ccc(C(=O)O)cc1
Potency [1]: inactive | Potency [2]: inactive | Potency [11]: inactive | Potency [3]: inactive | Potency [4]: inactive | Potency [5]: inactive | Potency [6]: inactive | Potency [7]: inactive | Potency [8]: inactive | Potency [9]: inactive | Potency [10]: inactive

CN1CCC[C@@H]1CCO[C@](C)(c1ccccc1)c1ccc(Cl)cc1
Potency [1]: inactive | Potency [2]: inactive | Potency [3]: inactive | Potency [5]: 21.1 µM (active) | Potency [7]: 29.9 µM (active) | Potency [10]: inactive

O=C(O)P(=O)(O)O
Potency [1]: inactive | Potency [11]: inactive | Potency [3]: inactive | Potency [4]: inactive | Potency [5]: inactive | Potency [6]: inactive | Potency [7]: inactive | Potency [8]: inactive | Potency [9]: inactive | Potency [10]: inactive

CN(C)CCOC(=O)C(c1ccccc1)C1(O)CCCC1 (configuration not stated)
Potency [1]: inactive | Potency [2]: inactive | Potency [11]: inactive | Potency [3]: inactive | Potency [4]: inactive | Potency [5]: inactive | Potency [6]: inactive | Potency [7]: inactive | Potency [8]: inactive | Potency [9]: inactive | Potency [10]: inactive

CCOC(=O)[C@H](CCc1ccccc1)N[C@@H](C)C(=O)N1[C@H](C(=O)O)C[C@@H]2CCC[C@@H]21
Potency [1]: inactive | Potency [2]: inactive | Potency [11]: inactive | Potency [3]: inactive | Potency [4]: inactive | Potency [6]: inactive | Potency [8]: inactive | Potency [9]: inactive | Potency [10]: inactive

Cc1c[nH]c2ccccc12
Potency [1]: inactive | Potency [2]: inactive | Potency [11]: inactive | Potency [3]: inactive | Potency [4]: inactive | Potency [5]: inactive | Potency [6]: inactive | Potency [8]: inactive | Potency [10]: inactive

Cc1cc(CC(=O)O)c(C)n1-c1ccc(Cl)cc1
Potency [1]: inactive | Potency [2]: inactive | Potency [11]: inactive | Potency [3]: inactive | Potency [4]: inactive | Potency [6]: inactive | Potency [8]: inactive | Potency [9]: inactive | Potency [10]: inactive

NC(=S)N/N=C/c1cccnc1
Potency [1]: inactive | Potency [2]: inactive | Potency [11]: inactive | Potency [3]: inactive | Potency [4]: inactive | Potency [5]: inactive | Potency [6]: inactive | Potency [7]: inactive | Potency [8]: inactive | Potency [10]: inactive

CCCc1ncc(C[n+]2ccccc2C)c(N)n1
Potency [1]: inactive | Potency [2]: inactive | Potency [11]: inactive | Potency [3]: inactive | Potency [4]: inactive | Potency [5]: inactive | Potency [6]: inactive | Potency [7]: inactive | Potency [8]: inactive | Potency [9]: inactive | Potency [10]: inactive

Cc1cccc(C)c1NC(=O)CN1CCCC1
Potency [1]: inactive | Potency [2]: inactive | Potency [11]: inactive | Potency [3]: inactive | Potency [4]: inactive | Potency [6]: inactive | Potency [7]: inactive | Potency [8]: inactive | Potency [10]: inactive

O=C(CN1CCN(Cc2ccc3c(c2)OCO3)CC1)N1c2ccccc2Sc2ccccc21
Potency [1]: inactive | Potency [11]: inactive | Potency [3]: inactive | Potency [4]: inactive | Potency [5]: inactive | Potency [6]: inactive | Potency [7]: inactive | Potency [8]: inactive | Potency [9]: inactive | Potency [10]: inactive

CC(=O)Nc1ccc(S(=O)(=O)Nc2ccc([N+](=O)[O-])cc2)cc1
Potency [1]: inactive | Potency [2]: inactive | Potency [11]: inactive | Potency [3]: inactive | Potency [4]: inactive | Potency [5]: inactive | Potency [6]: inactive | Potency [7]: inactive | Potency [8]: inactive | Potency [9]: inactive | Potency [10]: inactive

O=C(Nc1ncc([N+](=O)[O-])s1)c1cccs1
Potency [1]: 14.1 µM (active) | Potency [2]: 16.4 µM (active) | Potency [11]: inactive | Potency [4]: 16.8 µM (active) | Potency [8]: 24.6 µM (active)

CC(C)Cn1cnc2c1c(=O)n(C)c(=O)n2C
Potency [1]: inactive | Potency [2]: inactive | Potency [11]: inactive | Potency [3]: inactive | Potency [4]: inactive | Potency [6]: inactive | Potency [7]: inactive | Potency [8]: inactive | Potency [9]: inactive | Potency [10]: inactive

CCOc1ccccc1OCCN[C@H](C)Cc1ccc(OC)c(S(N)(=O)=O)c1
Potency [1]: inactive | Potency [2]: inactive | Potency [11]: inactive | Potency [3]: inactive | Potency [4]: inactive | Potency [5]: inactive | Potency [6]: inactive | Potency [7]: inactive | Potency [8]: inactive | Potency [10]: inactive

CCN(CC)CCNC(=O)c1cc(Br)c(N)cc1OC
Potency [1]: inactive | Potency [2]: inactive | Potency [11]: inactive | Potency [3]: inactive | Potency [4]: inactive | Potency [5]: inactive | Potency [6]: inactive | Potency [7]: inactive | Potency [8]: inactive | Potency [9]: inactive | Potency [10]: inactive

NC(=O)n1c(O)c(C(=O)c2cccs2)c2cc(Cl)ccc21
Potency [1]: inactive | Potency [2]: inactive | Potency [3]: inactive | Potency [5]: 15 µM (active) | Potency [7]: 26.6 µM (active)

CCCCC(CC)COC(=O)c1ccc(N(C)C)cc1 (configuration not stated)
Potency [1]: inactive | Potency [2]: inactive | Potency [11]: inactive | Potency [3]: inactive | Potency [4]: inactive | Potency [5]: inactive | Potency [6]: inactive | Potency [7]: inactive | Potency [8]: inactive | Potency [9]: inactive | Potency [10]: inactive

CC(=O)NC(=O)c1ccccc1O
Potency [1]: inactive | Potency [2]: inactive | Potency [11]: inactive | Potency [3]: inactive | Potency [4]: inactive | Potency [5]: inactive | Potency [6]: inactive | Potency [7]: inactive | Potency [8]: inactive | Potency [9]: inactive | Potency [10]: inactive

CC(=O)Nc1ncc([N+](=O)[O-])s1
Potency [1]: inactive | Potency [2]: inactive | Potency [11]: inactive | Potency [3]: inactive | Potency [4]: inactive | Potency [5]: inactive | Potency [6]: inactive | Potency [7]: inactive | Potency [8]: inactive | Potency [9]: inactive

CCN[C@@H]1C[C@H](N)[C@@H](OC2OC(CN)=CCC2N)[C@H](O)[C@H]1O[C@H]1OC[C@](C)(O)[C@H](NC)[C@H]1O (some centres not stated)
Potency [1]: inactive | Potency [2]: inactive | activity change, negative = inhibition [11]: -23.1% [at 0.593 µM] | activity change, negative = cytotoxic [3]: 2.31% [at 0.594 µM] | activity change, negative = cytotoxic [4]: 1.01% [at 0.597 µM] | activity change, negative = cytotoxic [6]: -2.55% [at 0.597 µM] | activity change, negative = cytotoxic [7]: -24.4% [at 0.597 µM] | activity change, negative = cytotoxic [8]: 5.98% [at 0.745 µM] | activity change, negative = cytotoxic [9]: -22.3% [at 0.597 µM] | activity change, negative = cytotoxic [10]: 2.58% [at 0.597 µM]
